# Only a selection was taken, and hits are over-represented in it overall.
# PostGolgi yeast: phenotypic screen on post-Golgi transport, primary screen; post-Golgi transport phenotypic cell assay; inhibition, % at 10 µM; 0.9% of 98,000 active; AID 739, 2007; in the data active = inhibition above about 30%;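 also: yeast cells grown in 1536-well plates; yeast grown about 18 h at 30C before absorbance read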
# GALR2 ag: GALR2 receptor agonists, primary screen, cell-based | activation, % (test concentration not listed) | 0.48% of 140,000 active | AID 803, 2007 | Galanin receptor type 2 (Homo sapiens), O43603 | GALR2-expressing cells, agonist activation read-out; in the data active = activation above about 5%, passing the limit was not always enough;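 also: 0% = vehicle buffer wells and 100% = reference agonist at full effect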
# Target sequence (O43603 whole entry, looked up): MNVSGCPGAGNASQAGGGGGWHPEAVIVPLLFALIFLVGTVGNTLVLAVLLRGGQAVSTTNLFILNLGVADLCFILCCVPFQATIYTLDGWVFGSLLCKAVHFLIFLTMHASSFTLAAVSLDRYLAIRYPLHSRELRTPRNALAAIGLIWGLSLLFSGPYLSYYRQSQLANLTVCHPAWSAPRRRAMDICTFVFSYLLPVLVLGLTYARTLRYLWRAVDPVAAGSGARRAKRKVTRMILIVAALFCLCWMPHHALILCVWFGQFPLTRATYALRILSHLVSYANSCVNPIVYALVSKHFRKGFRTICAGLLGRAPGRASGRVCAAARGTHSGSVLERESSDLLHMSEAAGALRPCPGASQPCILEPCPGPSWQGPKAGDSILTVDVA
# GALR2 antag: GALR2 antagonists in receptor-expressing cells, primary screen | 0.39% of 140,000 active | AID 828, 2007 | Galanin receptor type 2 (Homo sapiens), O43603 | inhibition, % at 4 µM | antagonist mode;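 also: cells stimulated with galanin 1-16 at roughly its EC80; 0% = agonist challenge control and 100% = basal control without agonist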
# S1P2 blocker: human S1P2 receptor antagonists, primary screen, cell-based; Sphingosine 1-phosphate receptor 2 (Homo sapiens), O95136; cell-based S1P2 antagonist assay, inhibition at 5 uM; inhibition, % at 5 µM; 0.21% of 97,000 active; AID 736, 2007; in the data active = inhibition above about 45%;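 also: CRE beta-lactamase reporter cells expressing human S1P2 stimulated with S1P; 0% = agonist at EC80 alone and 100% = agonist plus reference antagonist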
# PostGolgi ctrl: growth inhibition of yeast control strain, primary screen, counter-screen for post-Golgi transport modulator project; efflux-deficient yeast background strain, growth absorbance A615, 16 h; 5% of 98,000 active; inhibition, % at 10 µM; in the data active = inhibition above about 30%
# S1P2 ag: S1P2 receptor agonists, primary screen, cell-based | Sphingosine 1-phosphate receptor 2 (Homo sapiens), O95136 | S1P2-expressing cell line, agonist reporter read-out | activation, % at 4.5 µM | 0.46% of 97,000 active | AID 729, 2007; in the data active = activation above about 16%;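 also: 0% = vehicle low control and 100% = maximal reference agonist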
# GALR2 ant conf: GALR2 antagonists, retest of hits, confirmation, cell-based. 60% of 480 active. inhibition, % at 4 µM. shares compounds with GALR2 antag. AID 866, 2007. GALR2-expressing cells, antagonist mode, inhibition;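 also: cells stimulated with galanin at about its EC80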
# BLA inhib ctr: inhibitors of NFAT-driven beta-lactamase reporter, confirmation, counter-screen for GALR2 antagonist project, CHO NFAT-bla cells, FRET readout. thapsigargin-stimulated. shares compounds with GALR2 antag. 36% of 480 active. inhibition, % at 4.2 µM. AID 867, 2007;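 active = inhibition above the mean inhibition across tested compounds plus 3 SD, cut at about 27% in these data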;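 also: 0% = 500 nM thapsigargin stimulated wells and 100% = unstimulated BSA only wells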
# Starred values were filed as active, the others as inactive; · = not tested or not shown. Rule as the data show it, unless noted: active = inhibition above about 27%; inactive = the rest.
SMILES,PostGolgi yeast,GALR2 ag,GALR2 antag,S1P2 blocker,PostGolgi ctrl,S1P2 ag,GALR2 ant conf,BLA inhib ctr
O=C(NCC1CCCO1)c1onc(CSc2cccc3ccccc23)c1C(=O)O (configuration not stated),-7,-3,8,-11,6,-3,·,·
COC(=O)c1ccccc1NC(=O)c1cc([N+](=O)[O-])nn1Cc1ccccc1,·,0,3,·,·,·,·,·
Nc1nn(-c2ccccc2)c(N)c1N=Nc1ccccc1,·,-1,28*,·,·,·,16,9
O=C(OCn1ncc(Cl)c(Cl)c1=O)c1ccc(F)cc1,33*,-3,91*,80*,19,-2,93*,86*
COc1ccc(NC2=Nc3cccc4cccc2c34)cc1,·,0,27*,·,·,·,16,6
Cc1ccc(NS(=O)(=O)c2ccc(CCC(=O)NC3CC3)cc2)cc1,1,-4,28*,-4,6,-3,10,11
Cc1sc(NC(=S)NC(=O)CCc2ccccc2)c(C(N)=O)c1C,·,4,33*,·,·,·,28*,36*
COc1cccc(C(=O)Nc2ccc(S(=O)(=O)NCc3ccco3)cc2)c1,3,0,29*,·,3,·,15,12
Cc1ccc(-c2nn3c(C)nnc3s2)cc1NC(=O)C(C)C,-10,1,-1,-6,-1,-5,·,·
Nc1c(C(=O)Nc2nccs2)sc2nc(-c3cccs3)cc(C(F)(F)F)c12,-7,-1,47*,19,15,-7,27,15
CCCCCCCCCCn1c2c(c(=N)c3c1CCC3)CCC2,11,-4,36*,87*,97*,-5,30*,57*
CCCCCOc1ccc(Br)cc1/C(C)=N/NC1=NCCN1,·,0,28*,21,·,-6,8,28*
CCNCCNc1ccc(Cl)cc1[N+](=O)[O-],·,-1,5,-16,·,-7,·,·
Cc1cc(NC(=O)CSc2ncccn2)no1,·,1,16,5,·,-9,·,·
Cc1cccc(NC(=O)c2ccccc2NC(=O)C2CCCCC2)c1C,19,-2,42*,-8,23,-3,10,16
N#Cc1cc2c(=O)n3ccccc3nc2n(CC2CCCO2)c1=N (configuration not stated),·,2,-5,20,·,-1,·,·
Cc1csc(N(C(=O)c2cccc(S(=O)(=O)N3CCCC3)c2)c2ccccc2)n1,-8,-1,7,-17,9,-2,·,·
COc1cccc(C2=CC(c3ccccc3)n3ncnc3N2)c1 (configuration not stated),0,-1,27*,25,6,-7,30*,36*
COc1ccc(Nc2cnn(-c3nc4ccccc4s3)c(=O)c2Cl)cc1,·,0,44*,·,·,·,52*,58*
CCOC(=O)C(NC(=O)c1cccc(Cl)c1)(Nc1nnc(C)s1)C(F)(F)F (configuration not stated),·,-1,8,·,·,·,·,·
CC(C)n1c(O)c(N=NC(=O)c2ccccc2NS(=O)(=O)c2cccs2)c2ccccc21,·,0,4,·,·,·,·,·
CCOC(=O)/C(=C\c1cccnc1)C(=O)c1cc(C(C)=O)c(Nc2ccccc2)s1,111*,-3,54*,60*,90*,15,79*,71*
Cc1cc(C)c2c(N)c(-c3nc4ccccc4[nH]3)sc2n1,11,0,28*,-10,-2,4,25,0
CCOc1ccc(C(C)(C)C)cc1S(=O)(=O)N1CCOCC1,-9,-2,12,-8,8,-6,·,·
Nc1nc(Br)c2c(F)cccc2c1-c1ccccc1,-1,2,0,-5,2,14,·,·
SMILES,PostGolgi yeast,GALR2 ag,GALR2 antag,S1P2 blocker,PostGolgi ctrl,S1P2 ag,GALR2 ant conf,BLA inhib ctr
CCc1ccc2c(c1)/C(=C/C(=O)c1cccs1)C(=O)N2,76*,2,28*,13,87*,-4,35*,22
CCOC(=O)C1(CC)NC(c2cccc(F)c2)C2C(=O)N(CC)C(=O)C21 (configuration not stated),·,2,-7,8,·,-3,·,·
CC(C)(C)C1=C(C#N)C(c2ccncc2)C(C#N)=C(N)O1 (configuration not stated),·,1,32*,·,·,·,14,4
COc1ccc(C)cc1NC(=O)c1nnn(Cc2cc(C)ccc2C)c1N,1,-1,-13,4,18,-5,·,·
O=C(CSc1nnnn1C1CC2CCC1C2)Nc1ccnc2ccccc12 (configuration not stated),3,0,45*,·,12,·,64*,20
Cc1ccc(-c2nnc(N3CCN(C(=O)CN4C(=O)c5ccccc5C4=O)CC3)c3ccccc23)cc1,·,1,-9,16,·,-5,·,·
Cc1ccc2cc(/C=N/Nc3nc4ccccc4[nH]3)c(Cl)nc2c1,·,-3,98*,·,·,·,23,14
CCc1ccc(C(=O)CN2C(=O)NC(C)(CCc3ccccc3)C2=O)cc1 (configuration not stated),·,-1,3,·,·,·,·,·
O=C(CSCc1nc2ccccc2[nH]1)N1CCN(c2ccc(F)cc2)CC1,10,-3,30*,10,5,-13,23,11
CCN1CCc2c(sc(NC(=O)Nc3ccc(Cl)c(Cl)c3)c2C(N)=O)C1,·,-1,27*,·,·,·,25,21
O=S(=O)(NCc1ccco1)c1cnc(Cl)c(Br)c1,·,-1,5,·,·,·,·,·
COc1ccc(C(=NNc2ccccc2C(=O)O)c2ccc(OC)cc2)cc1,·,-1,-8,·,·,·,·,·
COc1ccc(-c2cn3nc4c(nc3n2)CCCC4)cc1,-7,0,31*,5,1,-6,16,20
CC(=O)c1c(C)[nH]c(C(=O)OCCCCN2C(=O)c3ccccc3C2=O)c1C,6,0,32*,63*,11,-2,39*,7
CCN(CC)S(=O)(=O)c1ccc(Cl)c(C(=O)Nc2ccc(Cl)cc2[N+](=O)[O-])c1,·,-2,28*,·,·,·,20,12
CC1(C)CC(CC(=O)Nc2nccs2)(c2ccccc2)CCO1 (configuration not stated),·,-1,-11,·,·,·,·,·
Cc1nn2cc(-c3ccc(-c4ccccc4)cc3)nc2s1,4,-2,-30,8,12,-8,·,·
COCCN(C(=S)Nc1c(C)cc(C)cc1C)C(C)c1cccnc1 (configuration not stated),·,0,-5,·,·,·,·,·
O=C(Nc1ccc(S(=O)(=O)N2CCOCC2)cc1)c1ccc(CN2CCc3ccccc3C2)cc1,0,-2,28*,85*,-1,-7,46*,18
O=S(=O)(/C(=C/c1ccc(C(F)(F)F)cc1)c1nc2ccccc2[nH]1)c1ccccc1,·,2,38*,·,·,·,51*,45*

# Source: PubChem (several laboratories)
